Consider two molecules from PubChem BioAssay AID2284202 (EPA ToxCast).

SMILES strings stand for the structures. Activity calls are given as the source filed them. Rule for the calls: active = hit-call score of the fitted dose curve at least 0.9, where 1 is the maximum; inactive = score below 0.9.

Sequence of human Dopamine Transporter (DAT), SLC6A3 (gene 6531) (Q01959 whole entry, looked up): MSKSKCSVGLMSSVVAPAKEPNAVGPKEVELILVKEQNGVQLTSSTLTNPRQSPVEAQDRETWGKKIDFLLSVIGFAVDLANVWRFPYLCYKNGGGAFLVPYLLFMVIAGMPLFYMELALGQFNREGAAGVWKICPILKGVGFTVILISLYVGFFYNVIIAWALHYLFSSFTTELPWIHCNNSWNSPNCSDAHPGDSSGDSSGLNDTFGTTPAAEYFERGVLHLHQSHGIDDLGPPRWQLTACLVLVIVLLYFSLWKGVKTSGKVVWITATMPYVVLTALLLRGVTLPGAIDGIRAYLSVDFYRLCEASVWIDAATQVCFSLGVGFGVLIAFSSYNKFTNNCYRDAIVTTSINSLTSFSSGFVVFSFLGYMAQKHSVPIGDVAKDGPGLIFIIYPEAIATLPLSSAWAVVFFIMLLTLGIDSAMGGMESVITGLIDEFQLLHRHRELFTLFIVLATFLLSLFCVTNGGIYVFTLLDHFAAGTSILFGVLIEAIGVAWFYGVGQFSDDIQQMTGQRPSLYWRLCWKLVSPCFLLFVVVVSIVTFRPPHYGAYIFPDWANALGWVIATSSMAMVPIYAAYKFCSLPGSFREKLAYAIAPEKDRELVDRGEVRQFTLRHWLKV

The assay deals with human Dopamine Transporter (DAT), SLC6A3 (gene 6531) (UniProt Q01959). Put plainly: ERF_FR_TR_hSLC6A3: Eurofins (ERF) Radioligand Binding LeadHunter Assay for human Dopamine Transporter (DAT) Antagonism, conducted at France lab site. The protocol:
ERF_FR_TR_hSLC6A3 is a biochemical, single-readout assay that uses extracted gene-proteins in a cell-free assay. Measurements were taken 2 hour after chemical dosing in a 96-well plate. See DAT Human Dopamine Transporter Binding (Antagonist Radioligand) Assay, Cerep.ERF_FR_TR_hSLC6A3 is an assay component calculated from the ERF_FR_TR_hSLC6A3 assay. It is designed to measure radioligand binding using a type of binding reporter as detected by scintillation counting with radiometry technology.Data from the assay component ERF_FR_TR_hSLC6A3 was analyzed at the assay endpoint, ERF_FR_TR_hSLC6A3, in the positive analysis fitting direction relative to DMSO as the negative control and baseline of activity. Using a type of binding reporter, loss-of-signal activity can be used to understand changes in binding as they relate to gene SLC6A3. To generalize the intended target to other relatable targets, this assay endpoint is annotated to the transporter intended target family, where the subfamily is SLC6 / Monoamine.
Human cells are incubated for 120 minutes at 4C with [3H]BTCP (4 nM) ligand and BTCP as control inhibitor. Test Sample Requirements: Minimum for 1) Screen: 60 ul of 10 mM stock -OR- 1 mg (pre-weighed) for 10 uM final testing. 2) Dose Response: 90 ul of 10 mM stock -OR- 1 mg (pre-weighed) for a top concentration at 10 uM.
For `COc1cc(CCC(=O)CC(=O)CCc2ccc(O)c(OC)c2)ccc1O`, the AC50 is 2970 nM (active).
Then `O=C(/C=C/c1ccc(O)cc1)CC(=O)/C=C/c1ccc(O)cc1`, with 2890 nM (active).

In general, AC50 refers to the midpoint of the concentration-response curve, whichever way the signal moves.
